# Source: ChEMBL document CHEMBL2218924, “A broad activity screen in support of a chemogenomic map for kinase signalling research and drug discovery” (Biochem J, 2013)
# Experiments:
# [1] = molecular target: Tyrosine-protein kinase SYK (Homo sapiens) (UniProt P43405); details: at 10 µM
# [2] = molecular target: T1, Mitogen-activated protein kinase kinase kinase 7 (Homo sapiens) (UniProt O43318); details: at 1 µM
# T1 sequence (whole entry): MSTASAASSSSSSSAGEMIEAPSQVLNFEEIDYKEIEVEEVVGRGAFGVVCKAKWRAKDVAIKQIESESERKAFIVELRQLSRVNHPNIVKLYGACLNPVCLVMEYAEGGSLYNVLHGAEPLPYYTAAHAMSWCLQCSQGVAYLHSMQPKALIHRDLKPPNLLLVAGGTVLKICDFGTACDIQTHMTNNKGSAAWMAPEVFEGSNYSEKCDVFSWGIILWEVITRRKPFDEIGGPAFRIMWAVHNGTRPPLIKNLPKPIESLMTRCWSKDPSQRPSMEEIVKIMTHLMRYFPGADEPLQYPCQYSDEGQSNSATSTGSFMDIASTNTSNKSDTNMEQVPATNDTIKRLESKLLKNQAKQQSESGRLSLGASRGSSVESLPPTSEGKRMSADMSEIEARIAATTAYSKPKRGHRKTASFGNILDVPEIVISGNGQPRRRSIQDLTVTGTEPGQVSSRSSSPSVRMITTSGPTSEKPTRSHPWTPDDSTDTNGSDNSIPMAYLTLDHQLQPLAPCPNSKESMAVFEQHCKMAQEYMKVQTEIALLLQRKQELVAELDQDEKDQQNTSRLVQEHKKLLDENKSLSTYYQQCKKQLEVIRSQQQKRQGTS
# [3] = molecular target: T1, Mitogen-activated protein kinase kinase kinase 7 (Homo sapiens); details: at 10 µM
# [4] = molecular target: T2, Serine/threonine-protein kinase TAO1 (Homo sapiens) (UniProt Q7L7X3); details: at 1 µM
# T2 sequence (whole entry): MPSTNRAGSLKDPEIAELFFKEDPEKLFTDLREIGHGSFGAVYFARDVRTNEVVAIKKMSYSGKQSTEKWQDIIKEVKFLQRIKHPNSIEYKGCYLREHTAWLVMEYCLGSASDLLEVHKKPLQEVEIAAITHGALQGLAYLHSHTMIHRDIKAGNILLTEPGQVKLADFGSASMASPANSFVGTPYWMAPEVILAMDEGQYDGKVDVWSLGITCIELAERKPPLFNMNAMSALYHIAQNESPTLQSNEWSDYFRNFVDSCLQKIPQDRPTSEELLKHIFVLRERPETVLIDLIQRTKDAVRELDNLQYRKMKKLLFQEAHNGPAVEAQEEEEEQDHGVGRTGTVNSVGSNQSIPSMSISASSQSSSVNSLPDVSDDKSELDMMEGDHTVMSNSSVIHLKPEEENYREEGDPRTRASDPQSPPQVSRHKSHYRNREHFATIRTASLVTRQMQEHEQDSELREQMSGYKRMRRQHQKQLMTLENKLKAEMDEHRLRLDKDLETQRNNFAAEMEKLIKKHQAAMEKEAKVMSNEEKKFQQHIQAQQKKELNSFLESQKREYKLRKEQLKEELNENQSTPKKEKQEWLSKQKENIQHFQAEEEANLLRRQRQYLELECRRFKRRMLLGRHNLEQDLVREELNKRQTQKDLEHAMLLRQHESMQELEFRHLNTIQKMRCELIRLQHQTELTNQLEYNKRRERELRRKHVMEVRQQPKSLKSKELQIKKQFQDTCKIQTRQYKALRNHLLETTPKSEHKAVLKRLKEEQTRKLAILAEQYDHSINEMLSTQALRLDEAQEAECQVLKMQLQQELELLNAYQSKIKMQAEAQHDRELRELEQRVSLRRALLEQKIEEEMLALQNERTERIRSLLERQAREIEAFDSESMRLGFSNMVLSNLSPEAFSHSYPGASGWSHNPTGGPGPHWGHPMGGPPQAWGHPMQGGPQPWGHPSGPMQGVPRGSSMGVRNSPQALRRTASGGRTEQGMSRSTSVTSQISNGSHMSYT
# [5] = molecular target: T2, Serine/threonine-protein kinase TAO1 (Homo sapiens); details: at 10 µM
# [6] = molecular target: T3, Serine/threonine-protein kinase TAO2 (Homo sapiens) (UniProt Q9UL54); details: at 1 µM
# T3 sequence (whole entry): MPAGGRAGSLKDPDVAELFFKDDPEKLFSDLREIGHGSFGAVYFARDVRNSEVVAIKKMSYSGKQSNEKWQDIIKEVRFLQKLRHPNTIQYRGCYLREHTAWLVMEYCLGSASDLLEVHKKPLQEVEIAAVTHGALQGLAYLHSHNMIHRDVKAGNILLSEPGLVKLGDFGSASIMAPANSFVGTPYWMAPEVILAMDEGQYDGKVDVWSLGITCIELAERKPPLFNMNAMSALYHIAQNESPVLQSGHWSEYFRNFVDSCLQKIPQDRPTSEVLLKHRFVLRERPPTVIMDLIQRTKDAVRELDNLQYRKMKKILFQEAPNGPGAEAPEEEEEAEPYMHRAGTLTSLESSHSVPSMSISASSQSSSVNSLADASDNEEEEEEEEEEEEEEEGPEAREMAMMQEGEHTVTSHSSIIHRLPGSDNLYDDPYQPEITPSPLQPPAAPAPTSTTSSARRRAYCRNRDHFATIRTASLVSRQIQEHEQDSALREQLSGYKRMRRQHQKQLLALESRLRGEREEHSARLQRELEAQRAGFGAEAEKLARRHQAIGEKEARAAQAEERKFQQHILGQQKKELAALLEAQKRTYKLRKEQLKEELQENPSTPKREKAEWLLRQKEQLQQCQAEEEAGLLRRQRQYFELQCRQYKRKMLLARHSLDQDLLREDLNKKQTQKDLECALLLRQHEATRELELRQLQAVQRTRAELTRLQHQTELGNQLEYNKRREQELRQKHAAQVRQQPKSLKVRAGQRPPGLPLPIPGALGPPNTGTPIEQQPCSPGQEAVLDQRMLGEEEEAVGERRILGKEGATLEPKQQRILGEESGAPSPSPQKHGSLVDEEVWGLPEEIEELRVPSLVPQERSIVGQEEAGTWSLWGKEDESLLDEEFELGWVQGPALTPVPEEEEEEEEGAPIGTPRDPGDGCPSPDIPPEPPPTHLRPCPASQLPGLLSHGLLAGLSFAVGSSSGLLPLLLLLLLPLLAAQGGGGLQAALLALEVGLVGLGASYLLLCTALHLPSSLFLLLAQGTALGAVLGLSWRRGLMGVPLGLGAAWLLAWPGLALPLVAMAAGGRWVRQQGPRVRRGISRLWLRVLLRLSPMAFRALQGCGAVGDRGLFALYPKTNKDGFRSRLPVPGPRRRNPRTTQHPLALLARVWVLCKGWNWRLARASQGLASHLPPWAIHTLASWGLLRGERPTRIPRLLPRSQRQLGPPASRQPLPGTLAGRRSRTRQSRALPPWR
# [7] = molecular target: T3, Serine/threonine-protein kinase TAO2 (Homo sapiens); details: at 10 µM
# [8] = molecular target: T4, Serine/threonine-protein kinase TAO3 (Homo sapiens) (UniProt Q9H2K8); details: at 1 µM
# T4 sequence (whole entry): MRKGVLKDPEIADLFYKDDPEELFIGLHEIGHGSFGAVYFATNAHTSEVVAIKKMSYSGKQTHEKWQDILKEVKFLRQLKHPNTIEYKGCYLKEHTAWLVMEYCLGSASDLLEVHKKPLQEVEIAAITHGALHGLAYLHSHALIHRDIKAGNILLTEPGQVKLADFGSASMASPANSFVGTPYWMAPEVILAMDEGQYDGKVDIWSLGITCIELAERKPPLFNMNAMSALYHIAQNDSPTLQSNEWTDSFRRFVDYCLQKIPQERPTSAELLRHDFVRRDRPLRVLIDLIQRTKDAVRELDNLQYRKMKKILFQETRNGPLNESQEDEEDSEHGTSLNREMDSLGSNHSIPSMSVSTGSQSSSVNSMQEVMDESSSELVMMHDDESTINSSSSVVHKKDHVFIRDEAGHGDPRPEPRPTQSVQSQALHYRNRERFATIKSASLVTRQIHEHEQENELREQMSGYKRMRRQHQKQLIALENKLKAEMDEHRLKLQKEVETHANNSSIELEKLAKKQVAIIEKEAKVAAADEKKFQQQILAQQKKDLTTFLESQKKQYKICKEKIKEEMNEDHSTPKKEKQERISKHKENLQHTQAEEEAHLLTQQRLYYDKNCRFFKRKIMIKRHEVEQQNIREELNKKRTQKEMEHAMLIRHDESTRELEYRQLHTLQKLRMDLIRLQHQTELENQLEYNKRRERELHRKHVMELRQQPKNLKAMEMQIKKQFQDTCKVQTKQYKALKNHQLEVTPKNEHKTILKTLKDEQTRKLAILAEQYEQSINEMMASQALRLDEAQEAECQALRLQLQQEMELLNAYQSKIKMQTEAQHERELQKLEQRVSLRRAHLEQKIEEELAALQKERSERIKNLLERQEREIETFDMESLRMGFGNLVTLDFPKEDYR
# [9] = molecular target: T4, Serine/threonine-protein kinase TAO3 (Homo sapiens); details: at 10 µM
smiles,measurement,setting,value
O=C(O)/C=C/c1cc(Br)c(Br)c(Br)c1Br,residual activity,[1],84%
same,residual activity,[2],107%
same,residual activity,[3],95%
same,residual activity,[4],77%
same,residual activity,[5],29%
same,residual activity,[6],84%
same,residual activity,[7],68%
same,residual activity,[8],81%
same,residual activity,[9],26%
